Pf growth 48h = P. falciparum growth inhibition at 48 hours (one generation). P. falciparum luciferase growth in erythrocytes, 48 h. Potency, µM (titrated, usually from 28.7 µM), for the others: at the highest dose activity change, negative = inhibition, actives largely listed as inhibitors. 310,000 compounds, 5.9% hits. AID 504832; note: potency is the fitted concentration of half-maximal effect; % is set by controls: 0 for no effect and ±100 for the full control effect
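Parasite viability was followed by luminescence of a genomically integrated firefly luciferase. Cultures held 0.1% parasitemia at 2% hematocrit (final), incubated under 5% CO2 at 37 C.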
Pf growth 96h = inhibits malaria parasite growth, 96 h. Potency, µM (highest dose often 28.7 µM), inactives show top-dose activity change, negative = inhibition, most hits filed as inhibitors. 320,000 compounds, 6.9% hits. P. falciparum luciferase reporter growth, 96 h; note: potency is the fitted concentration of half-maximal effect; % is set by controls: 0 for no effect and ±100 for the full control effect
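Two parasite generations (96 h, 37 C, 5% CO2) of compound exposure in infected erythrocytes (0.05% parasitemia, 2% hematocrit). Luciferase-reporter P. falciparum; decreased luminescence indicates inhibited growth, aimed at apicoplast-acting delayed death.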
CHX counter = counter-screen for Shiga toxin inhibitors: cycloheximide protein synthesis inhibition; cell reporter, cycloheximide protein synthesis inhibition counterscreen; 300,000 compounds, 12% hits; max response, %; in the data active = max response mostly above about 13%, no sharp cut-off; inactive = mostly below about 14%; note: read at 38.3 µM for the half of the compounds with a filed dose; 0% is about no effect
Shiga inhibitor = Shiga toxin inhibition; Vero cells, Shiga toxin protein synthesis inhibition reporter; inhibition, % at 38.7 µM; 290,000 compounds, 9.2% hits; AID 2315; in the data active = inhibition mostly above about 28%, no sharp cut-off; inactive = mostly below about 43%; note: 0% is about no effect
HCV inh = HCV inhibition. Huh7.5.1 HCVcc-Cre infection, luciferase reporter, 44 h. Potency, µM (top dose mostly 41.8 µM), inactives show at the top dose activity change, negative = inhibition, hits mostly inhibitors. 340,000 compounds, 3.4% hits; note: potency is the fitted concentration of half-maximal effect; % is set by controls: 0 for no effect and ±100 for the full control effect
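Infectious HCVcc-Cre (~0.5 moi) was added to cells just after compound, with cells seeded 4 h earlier at 1,000 per well. Luciferase activity after 44 h culture reported infection; substrate was incubated 15 min at room temperature before reading.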
HCMV inh = human cytomegalovirus inhibition; 410,000 compounds, 4.5% hits; activity change, negative = inhibition, % at 57.5 µM; HFF cells, HCMV-luciferase reporter, 72 h; hits give low values; in the data active = activity change below about -60%; inconclusive = no clear call, values can overlap the other calls; inactive = above about -39%; note: % is set by controls: 0 for no effect and ±100 for the full control effect
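Human foreskin fibroblasts infected with luciferase-reporter HCMV at MOI 1 PFU/cell, compounds at two doses. Luciferase measured 72 h post infection; normalized to buffer-only basal and Salinomycin (10uM) controls.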
An asterisk follows results filed as active; i = inactive; ? = inconclusive; · = not tested or not shown; ! = not confirmed by another sample; [ ] = dose if it differs, or a comment. The list is not random: actives were taken first. Their share in the collection is about 21%. Unless noted, calls come from the whole dose curve; as a rule, active = well fitted inhibition curve with a large enough effect; inconclusive = small, poorly fitted or top-dose-only effect, or another doubt; inactive = no such curve, though single readings can be large or run the other way.

SMILES	Pf growth 48h	Pf growth 96h	CHX counter	Shiga inhibitor	HCV inh	HCMV inh
CCOc1ccc(C(=O)Nc2ccc3c(c2)N(C(C)=O)CCC3)cc1OCC	·	·	·	·	·	2
COCCNc1nc(C(C)(C)C)nc2c1nnn2Cc1ccccc1Cl	8.3µM*	42%	0	8	8%	·
CCC1CCCCN1S(=O)(=O)c1ccc(C(=O)Nc2nnc(-c3cccs3)o2)cc1 (stereo unspecified)	10µM*	42%	1	6	?	·
C=C1CCN(c2ccc(C(=O)NCCC)cc2[N+](=O)[O-])CC1	·	·	·	·	10µM*	-1
CC1CCN(c2ccc(NC(=O)c3ccccc3[N+](=O)[O-])cc2)CC1	-9%	-32%[5.75 µM]	10	7	-16%	92
O=C(Nc1cccc(F)c1)C1CCN(C(=O)NCc2ccccc2)CC1	4%	-17%	-1	-3	-25%	-18
O=Cc1c(SCCO)nc2ccccn2c1=O	4%	9%	-1	7	8%	34
O=C(COc1ccccc1)Nc1ncccn1	·	32%	14	23	26%	5
C=CCn1c(=O)c2ccccc2n2c(SCc3nc(N)nc(Nc4ccccc4C)n3)nnc12	8.3µM*	?	1	-6	-26%	35
O=S(=O)(Nc1cccc2cccnc12)c1cccs1	·	·	20*	30	·	·
CCN(CC)[C@@H](C)CN1c2ccccc2Sc2ccccc21	-26%[12.8 µM]	6.4µM*	·	·	·	·
COc1ccc(N(CC(=O)NC2CCCC2)C(=O)Cn2nnc(-c3ccc(C)cc3)n2)cc1OC	?	10µM*	-5	-5	·	51
Cc1ccc(C)c(NC(=O)CN(C)C(=O)Cn2c(=O)oc3ccccc32)c1	-29%	9%	·	·	11%	2
COc1ccc(OC)c(Cc2nnc(CCC(=O)N3CCCCC3c3nccs3)o2)c1 (stereo unspecified)	-11%	28%	43*	87*	2%	-8
COc1ccc(NC(=S)NC(=O)c2cncc(Br)c2)cc1	·	·	·	·	-7%	-38
CCc1ccc(NC(=O)CSc2nc3ccccc3nc2Cc2ccccc2OC)cc1	·	·	·	·	·	8
COc1ccc(Nc2nc(C)cc(C)c2C#N)c(OC)c1	8%	25%	-3	·	?	34
CCOC(=O)c1[nH]c2ccc(C)cc2c1N	491%	i	27*	61*	1%	66
Cc1ccc(-c2nn3c(=O)cc(CN4CCN(C(=O)Nc5cc(Cl)ccc5C)CC4)nc3s2)cc1	·	·	·	·	·	1
COc1ccc(-c2onc(C)c2C)cc1S(=O)(=O)Nc1ccc(OC(F)(F)F)cc1	·	·	·	·	·	33
O=C(CS(=O)CC(=O)N(c1cccc(F)c1)C(C(=O)NC1CCCCC1)c1ccco1)Nc1ccc(F)cc1 (stereo unspecified)	?	?	-5	14	?	12
O=C(O)c1ccccc1SC1CC(=O)N(c2ccccc2)C1=O (stereo unspecified)	-4%	2.1µM*	9	3	12%	-10
CCN1C(=O)CC(NC2CCN(C(=O)c3ccc(F)cc3)CC2)C1=O (stereo unspecified)	1%	?	-1	-11	24%	·
Cc1ccc(Nc2nc(C(N)=O)c(NC(=O)c3ccccc3Br)s2)cc1	·	·	·	·	·	66
CCOCCCNC(=O)C(c1ccc(C)cc1)N(Cc1cccs1)C(=O)c1ccccc1O (stereo unspecified)	?	-6%	1	-15	2%	-38
SMILES	Pf growth 48h	Pf growth 96h	CHX counter	Shiga inhibitor	HCV inh	HCMV inh
Cc1c(Cl)ccc2sc(N3CCN(C(=O)c4ccco4)CC3)nc12	·	·	·	·	·	43
COC(=O)c1ccc(CNC(=O)CNc2cc(C(F)(F)F)ccc2N2CCOCC2)cc1	·	8.3µM*	-3	-21	-6%	41
C=CCOC(=O)C1=C[C@@H](c2ccc(C(F)(F)F)cc2)[C@H](CCCO)[C@@H](OCC)O1	1.2µM*	2.1µM*	0	-1	-35%	29
O=C(N/C(=C/c1ccc(F)cc1)C(=O)N1CCOCC1)c1ccccc1	1%	1%	1	1	19%	54
C[C@H](C(=O)N[C@H](CO)c1ccccc1)N1Cc2ccc(N3CCOCC3)nc2C1=O	·	·	·	·	·	-5
C=CCN(C(=O)CSC1=NC(=O)CN1C(C)=O)c1nc(C)c(-c2ccccc2)s1	0%	199%	30*	50	?	89
COc1ccc(-n2c(SCC(=O)Nc3cc(C)on3)nc3c([nH]c4ccccc43)c2=O)cc1OC	10µM*	6.6µM*	11	-11	·	16
O=C(COc1ccccc1)Nc1ccc(S(=O)(=O)Nc2ccccn2)cc1	-24%	1%	-1	7	-7%	3
Cc1occc1C(=O)N/N=C/C=C/c1ccc(N(C)C)cc1	40%	50%	53*	79*	?	51
COc1ccc(N(CC(=O)NCCc2cccc(C)c2)S(=O)(=O)c2c(C)noc2C)cc1	?	2.6µM*	4	-15	-20%	-19
Cc1ccc(NC(=O)CN(C)C(=O)COc2ccc(Br)cc2)cc1	·	·	·	·	·	-10
CCOC(=O)CCC(NC(=O)c1ccc(NCN2C(=O)CCC2=O)cc1)C(=O)OCC (stereo unspecified)	-8%	2%	17	20	6%	33
COc1ccccc1CNC(=O)CSCc1nc(-c2ccc(OC)c(OC)c2)oc1C	·	·	·	·	·	-12
CC(C)CNC(=O)C1CCCN(C(=O)NCc2ccccc2)C1 (stereo unspecified)	4%	4.7µM*	-1	-12	1%	4
CCOc1ccc(C(=O)CCCC(=O)c2ccc(OCC)cc2)cc1	57%	?	47*	·	8%	89
O=C(COc1ccc(S(=O)(=O)NC2CCCCC2)cc1)NCc1ccccn1	1%	4.1µM*	0	-9	6%	10
c1ccc(-c2nc(NCc3ccco3)c3ccccc3n2)nc1	2.6µM*	2.9µM*	9	-1	?	-102*
O=C(NCCCN1CCOCC1)c1ccc(Br)cc1	·	-1%	9	30	2%	46
Cc1ccc(/C=C2\C(=O)NC(=S)N(c3ccccc3F)C2=O)s1	7%	4%	4	8	?	-101*
CN(Cc1nc(-c2ccccn2)no1)S(=O)(=O)c1ccc(Cl)cc1	32%	·	0	9	5%	23
CN1CCN(c2ccc(-c3cc(O)c4ncccc4c3)cc2)CC1	2.6µM*	2.6µM*	·	·	·	·
CCCCN1C(=O)/C(=C/C=C2\SCCN2C)SC1=S	183%	-1%	33*	67*	-24%	100
CC1(c2nnnn2-c2ccc3c(c2)OCCO3)CCC(=O)N1C1CC1 (stereo unspecified)	·	·	·	·	·	-7
COc1ccccc1OCC(=O)N(Cc1nc(-c2ccccc2)no1)C(C)C	5%	-4%	-6	-13	3.2µM*	-5
CCOc1ccccc1C=NN=Cc1ccccc1O	·	·	·	·	-21%	7

Screening data: PubChem BioAssay, National Center for Advancing Translational Sciences (NCATS)
